Article PMC7819943, “Rice protein-binding microarrays: a tool to detect cis-acting elements near promoter regions in rice”
Whole data set: some 68,000 sequences, median “fluorescence intensity (a.u.)” near 9,100, cut for the highest 2% near 16,000. The full list was thinned out, with the highest values kept by preference.

Each sequence was assayed against OsWRKY34 (Oryza sativa, UniProt Q0JBA9 1-250) (assay: protein-binding microarray (RPBM); PBS, 2% BSA, 51.3 ng/ul salmon testes DNA, 50 uM zinc acetate, 200 nM TF, 25 C, 1 h; high values mean tight binding). Details: protein: recombinant; tags: N-terminal polyhistidine and DsRed monomer fusion (pET32a); label: CyDye5-dUTP incorporated in the synthesized complementary strand; 3' TTTTT single-stranded linker to array surface; dsDNA, one strand shown.
Chain of OsWRKY34 (Q0JBA9 entry or part of it): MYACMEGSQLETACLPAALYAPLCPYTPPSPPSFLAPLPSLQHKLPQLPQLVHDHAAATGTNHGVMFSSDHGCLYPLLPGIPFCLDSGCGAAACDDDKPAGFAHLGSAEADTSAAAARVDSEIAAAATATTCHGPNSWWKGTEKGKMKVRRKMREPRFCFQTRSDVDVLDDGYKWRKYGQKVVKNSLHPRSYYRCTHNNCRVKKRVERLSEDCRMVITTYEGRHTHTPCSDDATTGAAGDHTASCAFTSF
Procedure, shortened: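 Binding signal here means per-feature fluorescence intensity in arbitrary units. The values were read on an Axon 4000B scanner after a custom Agilent array, double-stranded by primer extension with Cy5-dUTP, was incubated with 200 nM protein at 25 °C for 1 h in PBS with 2% BSA, salmon testes DNA and 50 µM zinc acetate, then washed. The proteins were transcription factors with an N-terminal polyhistidine tag and DsRed, expressed in E. coli BL21-CodonPlus and purified on Ni–NTA.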
In the case of “GTCACCAGTGTCCGCCAATAATTTGCACATCTTCTCATATCGGAGTCACCTAGTGCAG”, the binding signal is reported as 10300 fluorescence intensity (a.u.). With “TCTGCTTCACTGTATTTTTGTCCAACAATTCCATGACATGCGGAGTCACCTAGTGCAG” the binding signal was 8550 fluorescence intensity (a.u.). “GGTATAGTTTTATACTGTTTATATCCAACGTTTGACCGTTCGGAGTCACCTAGTGCAG” was tested, and the binding signal was 10200 fluorescence intensity (a.u.). For “AACGCTATTTATTTTTTAAACATGTTTGATCGTTCGTCTTCGGAGTCACCTAGTGCAG”, the binding signal was 10200 fluorescence intensity (a.u.). “AAATATACAACTCTTGGACGCCCTTACATCTCTCCATTGTCGGAGTCACCTAGTGCAG” was tested, and the binding signal was 8230 fluorescence intensity (a.u.). In the case of “TGCTCCGACCACTGCCCACCCCGCTCCACCGGCTAGAGAGCGGAGTCACCTAGTGCAG”, the binding signal is reported as 9120 fluorescence intensity (a.u.). In the case of “GGGCCTATAACTGTAGTTCCATCACGTCTCTCTGTACGTTCGGAGTCACCTAGTGCAG”, the binding signal is reported as 8820 fluorescence intensity (a.u.). In the case of “TCTTTTTGTTTGACTTTTTTAAAACCACAGGTCACCCTTACGGAGTCACCTAGTGCAG”, the binding signal is reported as 14800 fluorescence intensity (a.u.). With “GATACTCCCTCCATCCATAAATATTTGATGCCGTTGACTTCGGAGTCACCTAGTGCAG” the binding signal was 12300 fluorescence intensity (a.u.). For “CTCTCAGCCGGTCTATCAATTCCCCTTTCTGATACAATAACGGAGTCACCTAGTGCAG”, the binding signal was 9570 fluorescence intensity (a.u.). “TGTTCTGGTTCGGATCTGAGCGGGTGTTGGGTGTTTTCAACGGAGTCACCTAGTGCAG” was tested, and the binding signal was 9230 fluorescence intensity (a.u.). In the case of “GCGGCGCGGTGCGCTCGGGTGGGGCCGGTCGACGTCTGCACGGAGTCACCTAGTGCAG”, the binding signal is reported as 8120 fluorescence intensity (a.u.). For “ACACTTGGCATTAATCTAATTTAACTTTTTTTTCTTTATCCGGAGTCACCTAGTGCAG”, the binding signal was 8440 fluorescence intensity (a.u.). With “ATGCTGAATTGGGTTGGGCTGGGGAGGAATTATAGACTATCGGAGTCACCTAGTGCAG” the binding signal was 17500 fluorescence intensity (a.u.). With “ATTTCAGGCCCACTAGTCCGCTCTTCCTCTTCTTTTTTTTCGGAGTCACCTAGTGCAG” the binding signal was 9840 fluorescence intensity (a.u.). In the case of “ATATGTTGTTTGACTTTTTTCATAGTCAGAAGTCTATTGGCGGAGTCACCTAGTGCAG”, the binding signal is reported as 19000 fluorescence intensity (a.u.). “TTCGTTGTACTTACCATCGTTGTTTAGTTTGATTTTTTTTCGGAGTCACCTAGTGCAG” was tested, and the binding signal was 8950 fluorescence intensity (a.u.). “GTGCGCGTTCTTGGTGTTATGGAGGCGGGTCTCGGCGGGGCGGAGTCACCTAGTGCAG” was tested, and the binding signal was 17600 fluorescence intensity (a.u.). For “GTCATCTTTGTTTGAGTCGGTTTTTAATTTTGTTTGCTTTCGGAGTCACCTAGTGCAG”, the binding signal was 17700 fluorescence intensity (a.u.). For “TACTGTATAGTTGTTACAACTTCCTTTTTAATTATTCAATCGGAGTCACCTAGTGCAG”, the binding signal was 8060 fluorescence intensity (a.u.). With “GCTTTGTTCTGATTCCTTCACAGTTATTTGATATTTTCCTCGGAGTCACCTAGTGCAG” the binding signal was 8710 fluorescence intensity (a.u.). For “TTTATTAGTTTGTGTCCTGGTTTTCTTTTTCAGTTAGATTCGGAGTCACCTAGTGCAG”, the binding signal was 8430 fluorescence intensity (a.u.). For “TGGGTGGTGTTGGTTTTGCATGGTAGACGCGGGGTCCGATCGGAGTCACCTAGTGCAG”, the binding signal was 18400 fluorescence intensity (a.u.). With “TGTACGTGACCAGTAACGCGTTGACCTTTTCTTTGTTGAACGGAGTCACCTAGTGCAG” the binding signal was 17000 fluorescence intensity (a.u.). For “ACATTCTCTTATACCCATCACAATCATTTGCTCAATAGGGCGGAGTCACCTAGTGCAG”, the binding signal was 8620 fluorescence intensity (a.u.). “CCTATTCTAACACTGACGGGTGGGTCTCACAGGGTGACTCCGGAGTCACCTAGTGCAG” was tested, and the binding signal was 16900 fluorescence intensity (a.u.). For “TTCCTAAATATTTACGACGTTGACTTTTTTAAAAATGTTTCGGAGTCACCTAGTGCAG”, the binding signal was 20100 fluorescence intensity (a.u.). With “TTCATATACACATATAGTTTTACATATTTCATATTTTTTTCGGAGTCACCTAGTGCAG” the binding signal was 9360 fluorescence intensity (a.u.). In the case of “CACCGTTAACTTTTTATTACGTATTTGACCATTTGTCTTACGGAGTCACCTAGTGCAG”, the binding signal is reported as 10200 fluorescence intensity (a.u.). “AATCACCATCATCGCTGTTTGGGAGGGTCTGCCTGGCTTACGGAGTCACCTAGTGCAG” was tested, and the binding signal was 13100 fluorescence intensity (a.u.). With “CTTATCTCATTTTATCTCGGTTTTTGTTAACTTGTTTTTTCGGAGTCACCTAGTGCAG” the binding signal was 18200 fluorescence intensity (a.u.). “GCGGTTGGGTTTGTGTGGTTTTTTTTGAAGGCGGAGTTGTCGGAGTCACCTAGTGCAG” was tested, and the binding signal was 12100 fluorescence intensity (a.u.). For “CTTTTGCACTCGAGATATTTCATCAGTTCTTGCCATTTCACGGAGTCACCTAGTGCAG”, the binding signal was 16500 fluorescence intensity (a.u.). In the case of “ATGTTTTTCTTTTCTTTCTTCTTTTTTTTGTTTTTGACCTCGGAGTCACCTAGTGCAG”, the binding signal is reported as 11900 fluorescence intensity (a.u.). For “GGGGTGGACTGGGGTGTTTGGCTGCGTGAGTGCGGAGCGGCGGAGTCACCTAGTGCAG”, the binding signal was 8920 fluorescence intensity (a.u.). In the case of “GAGTAGTTCGCTTTGGCAGTATGGCATTTGTACACGCTCACGGAGTCACCTAGTGCAG”, the binding signal is reported as 8660 fluorescence intensity (a.u.). “CTCTCTCTCTCCTCGCGTGACTCGCGCGTGCCCTCGCCGCCGGAGTCACCTAGTGCAG” was tested, and the binding signal was 8130 fluorescence intensity (a.u.). With “ATAATAGGGTTATTCATAATATGGCAGGGTTTTTGGTTAGCGGAGTCACCTAGTGCAG” the binding signal was 10300 fluorescence intensity (a.u.). With “CGAGGTGTGTCTCTCTCCCGTTCACCCGTCCGTATCCTTCCGGAGTCACCTAGTGCAG” the binding signal was 11100 fluorescence intensity (a.u.). With “GCTAGACACAGGCAACCAAACACACCCTAACACTCACTGTCGGAGTCACCTAGTGCAG” the binding signal was 9290 fluorescence intensity (a.u.). “GTCGCGCCTGACGCCGCCGTTGCGCCTGCCACCGCCTGTCCGGAGTCACCTAGTGCAG” was tested, and the binding signal was 8220 fluorescence intensity (a.u.). For “CGTTGGAACGTGCGGGTGTGGGGAAACTGAGGGTGAGGATCGGAGTCACCTAGTGCAG”, the binding signal was 8600 fluorescence intensity (a.u.). For “GGTTTTGCGGTTGAGCGAAACGACCCAATGGGAATCAAGACGGAGTCACCTAGTGCAG”, the binding signal was 60000 fluorescence intensity (a.u.). With “GAGGACTGGGCGAAGGGGTGGAAGAAAATGTGGTTGTCGACGGAGTCACCTAGTGCAG” the binding signal was 8580 fluorescence intensity (a.u.). “GTAGATGTCGGGTGGGATGGTTTCAGGAAAAGAAACATGACGGAGTCACCTAGTGCAG” was tested, and the binding signal was 12800 fluorescence intensity (a.u.). With “ATAGTCATTTATTTTGTGCTCTCGTATTTTTTTTCTGTTTCGGAGTCACCTAGTGCAG” the binding signal was 9540 fluorescence intensity (a.u.). “CCAGTGAATTACATTTTTGCCCGATCCCGTCGCGAACTCCCGGAGTCACCTAGTGCAG” was tested, and the binding signal was 8750 fluorescence intensity (a.u.).
